Results on two molecules are retold here after ChEMBL document CHEMBL1961873, “Compounds: GSK PKIS; Assays: Nanosyn kinase panel” (2012).

Structures are written as SMILES.

The target in assay [1] is Protein kinase C gamma type (Homo sapiens) (UniProt P05129). Conditions: at 1 µM.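 Note: each value is an averaged percent inhibition of the enzyme.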
The target of assay [2] is T1, Protein kinase C iota type (Homo sapiens) (UniProt P41743).
T1 sequence (whole entry): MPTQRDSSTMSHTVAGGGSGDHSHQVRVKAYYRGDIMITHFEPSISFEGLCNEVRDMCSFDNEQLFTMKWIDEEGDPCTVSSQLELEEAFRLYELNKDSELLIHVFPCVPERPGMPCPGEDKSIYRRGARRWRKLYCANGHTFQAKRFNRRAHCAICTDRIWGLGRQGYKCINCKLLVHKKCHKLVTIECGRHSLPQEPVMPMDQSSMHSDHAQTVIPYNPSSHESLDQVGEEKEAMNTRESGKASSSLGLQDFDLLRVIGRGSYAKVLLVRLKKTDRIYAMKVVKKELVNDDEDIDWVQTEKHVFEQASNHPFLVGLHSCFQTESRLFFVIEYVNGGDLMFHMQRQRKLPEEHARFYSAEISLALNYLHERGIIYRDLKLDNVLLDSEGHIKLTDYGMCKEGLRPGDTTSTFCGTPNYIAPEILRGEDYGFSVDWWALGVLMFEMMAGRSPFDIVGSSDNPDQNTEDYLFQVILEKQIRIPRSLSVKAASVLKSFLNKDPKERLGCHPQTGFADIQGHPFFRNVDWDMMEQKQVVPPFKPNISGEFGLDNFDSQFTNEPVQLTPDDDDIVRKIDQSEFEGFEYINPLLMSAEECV
Conditions: at 0.1 µM.

In assay [3] the target is T1, Protein kinase C iota type (Homo sapiens). The following applies: at 1 µM.
The target in assay [4] is Protein kinase C theta type (Homo sapiens) (UniProt Q04759). The following applies: at 0.1 µM.
Sequence of Protein kinase C theta type (Homo sapiens) (Q04759 whole entry, looked up): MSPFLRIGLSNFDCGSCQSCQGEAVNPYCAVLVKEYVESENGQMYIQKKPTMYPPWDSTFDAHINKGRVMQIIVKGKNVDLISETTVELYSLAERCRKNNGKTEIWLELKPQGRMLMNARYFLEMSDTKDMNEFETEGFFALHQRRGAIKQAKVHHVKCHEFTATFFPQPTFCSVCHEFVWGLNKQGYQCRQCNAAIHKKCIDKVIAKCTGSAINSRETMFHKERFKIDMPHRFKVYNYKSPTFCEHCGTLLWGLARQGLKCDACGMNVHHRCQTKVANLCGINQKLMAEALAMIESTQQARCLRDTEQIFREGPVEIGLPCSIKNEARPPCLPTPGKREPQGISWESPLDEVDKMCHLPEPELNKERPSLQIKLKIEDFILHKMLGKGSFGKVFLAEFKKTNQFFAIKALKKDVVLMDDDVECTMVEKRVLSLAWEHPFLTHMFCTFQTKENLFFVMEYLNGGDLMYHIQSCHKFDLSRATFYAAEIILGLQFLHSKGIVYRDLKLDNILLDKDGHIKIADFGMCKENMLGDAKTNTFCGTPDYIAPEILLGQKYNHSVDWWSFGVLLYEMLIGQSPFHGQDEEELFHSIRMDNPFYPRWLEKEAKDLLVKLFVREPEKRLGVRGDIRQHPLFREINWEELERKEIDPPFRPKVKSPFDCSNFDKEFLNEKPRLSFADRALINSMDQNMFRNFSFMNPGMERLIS
Assay [5] shares this target. Conditions: at 1 µM.
Assay [6] deals with Protein kinase C beta type (Homo sapiens) (UniProt P05771). Conditions: at 0.1 µM.
Sequence of Protein kinase C beta type (Homo sapiens) (P05771 2-671 limits assumed): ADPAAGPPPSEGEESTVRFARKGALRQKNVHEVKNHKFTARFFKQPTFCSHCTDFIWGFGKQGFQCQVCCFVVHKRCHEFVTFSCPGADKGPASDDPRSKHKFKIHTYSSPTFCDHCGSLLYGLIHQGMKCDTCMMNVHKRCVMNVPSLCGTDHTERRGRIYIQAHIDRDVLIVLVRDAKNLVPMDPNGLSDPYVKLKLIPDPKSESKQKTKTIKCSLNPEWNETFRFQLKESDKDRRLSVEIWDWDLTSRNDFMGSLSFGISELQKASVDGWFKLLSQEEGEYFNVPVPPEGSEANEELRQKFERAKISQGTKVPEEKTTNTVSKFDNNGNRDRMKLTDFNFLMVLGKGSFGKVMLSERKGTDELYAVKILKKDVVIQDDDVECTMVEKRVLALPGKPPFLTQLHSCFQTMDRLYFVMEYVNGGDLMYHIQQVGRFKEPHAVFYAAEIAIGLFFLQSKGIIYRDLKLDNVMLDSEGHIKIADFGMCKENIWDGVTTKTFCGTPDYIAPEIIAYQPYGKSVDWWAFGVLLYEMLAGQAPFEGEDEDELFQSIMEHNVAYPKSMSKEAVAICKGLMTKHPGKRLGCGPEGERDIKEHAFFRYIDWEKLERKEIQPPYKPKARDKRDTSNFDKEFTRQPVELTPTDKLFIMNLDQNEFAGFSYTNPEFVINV
The target is the same in assay [7]. The following applies: at 1 µM.
The target of assay [8] is T2, Serine/threonine-protein kinase D1 (Homo sapiens) (UniProt Q15139).
T2 sequence (whole entry): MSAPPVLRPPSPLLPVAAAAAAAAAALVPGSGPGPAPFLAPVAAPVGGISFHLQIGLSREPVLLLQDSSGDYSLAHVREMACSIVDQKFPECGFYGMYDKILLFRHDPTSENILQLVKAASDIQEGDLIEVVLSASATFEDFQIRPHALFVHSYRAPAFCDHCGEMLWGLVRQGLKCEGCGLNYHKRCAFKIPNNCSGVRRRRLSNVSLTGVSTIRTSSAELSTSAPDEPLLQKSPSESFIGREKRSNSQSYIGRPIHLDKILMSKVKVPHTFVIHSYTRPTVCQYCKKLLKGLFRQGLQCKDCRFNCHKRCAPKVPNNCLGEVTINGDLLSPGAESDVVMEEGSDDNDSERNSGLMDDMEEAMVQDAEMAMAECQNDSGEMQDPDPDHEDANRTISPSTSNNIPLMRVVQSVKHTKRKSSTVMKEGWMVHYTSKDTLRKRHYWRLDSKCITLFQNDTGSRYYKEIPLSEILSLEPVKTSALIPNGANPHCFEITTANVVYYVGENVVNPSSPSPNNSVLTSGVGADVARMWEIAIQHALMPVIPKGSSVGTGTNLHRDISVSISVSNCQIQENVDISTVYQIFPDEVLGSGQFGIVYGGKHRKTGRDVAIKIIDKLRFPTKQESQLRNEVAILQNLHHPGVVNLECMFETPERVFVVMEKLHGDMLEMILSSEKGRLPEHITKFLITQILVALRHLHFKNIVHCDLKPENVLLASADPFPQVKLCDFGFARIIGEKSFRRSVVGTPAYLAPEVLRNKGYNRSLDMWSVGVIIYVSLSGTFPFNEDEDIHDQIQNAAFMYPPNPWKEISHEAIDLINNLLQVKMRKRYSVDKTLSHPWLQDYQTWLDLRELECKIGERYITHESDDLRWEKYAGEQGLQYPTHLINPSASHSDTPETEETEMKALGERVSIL
The following applies: at 0.1 µM.

Assay [9] deals with T2, Serine/threonine-protein kinase D1 (Homo sapiens). The following applies: at 1 µM.
Assay [10] has as its target T3, Serine/threonine-protein kinase D2 (Homo sapiens) (UniProt Q9BZL6).
T3 sequence (whole entry): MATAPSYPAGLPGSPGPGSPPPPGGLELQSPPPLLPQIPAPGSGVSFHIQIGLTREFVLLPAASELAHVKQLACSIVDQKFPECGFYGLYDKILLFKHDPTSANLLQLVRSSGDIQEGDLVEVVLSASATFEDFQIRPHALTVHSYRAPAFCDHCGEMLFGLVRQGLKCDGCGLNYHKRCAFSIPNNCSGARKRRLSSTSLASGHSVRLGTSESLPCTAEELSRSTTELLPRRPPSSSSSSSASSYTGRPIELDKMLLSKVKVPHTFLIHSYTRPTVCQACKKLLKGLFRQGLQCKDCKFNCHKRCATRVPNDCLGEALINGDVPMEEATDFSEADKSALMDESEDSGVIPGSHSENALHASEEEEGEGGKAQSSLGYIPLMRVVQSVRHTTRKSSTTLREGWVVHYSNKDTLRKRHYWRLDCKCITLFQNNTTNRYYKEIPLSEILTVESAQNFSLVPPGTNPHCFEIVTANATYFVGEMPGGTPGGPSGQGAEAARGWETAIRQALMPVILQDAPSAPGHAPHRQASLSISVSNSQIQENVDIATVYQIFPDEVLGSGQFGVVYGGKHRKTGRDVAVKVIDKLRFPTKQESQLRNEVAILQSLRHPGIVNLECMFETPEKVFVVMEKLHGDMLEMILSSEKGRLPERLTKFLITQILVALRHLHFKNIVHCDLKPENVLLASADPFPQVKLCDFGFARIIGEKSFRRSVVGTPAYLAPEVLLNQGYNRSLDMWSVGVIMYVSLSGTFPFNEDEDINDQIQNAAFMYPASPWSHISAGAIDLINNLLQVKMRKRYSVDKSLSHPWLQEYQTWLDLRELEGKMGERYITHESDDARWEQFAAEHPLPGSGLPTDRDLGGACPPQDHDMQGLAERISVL
The following applies: at 0.1 µM.

The target in assay [11] is T3, Serine/threonine-protein kinase D2 (Homo sapiens). Conditions: at 1 µM.
Assay [12] concerns the target T4, Serine/threonine-protein kinase D3 (Homo sapiens) (UniProt O94806).
T4 sequence (whole entry): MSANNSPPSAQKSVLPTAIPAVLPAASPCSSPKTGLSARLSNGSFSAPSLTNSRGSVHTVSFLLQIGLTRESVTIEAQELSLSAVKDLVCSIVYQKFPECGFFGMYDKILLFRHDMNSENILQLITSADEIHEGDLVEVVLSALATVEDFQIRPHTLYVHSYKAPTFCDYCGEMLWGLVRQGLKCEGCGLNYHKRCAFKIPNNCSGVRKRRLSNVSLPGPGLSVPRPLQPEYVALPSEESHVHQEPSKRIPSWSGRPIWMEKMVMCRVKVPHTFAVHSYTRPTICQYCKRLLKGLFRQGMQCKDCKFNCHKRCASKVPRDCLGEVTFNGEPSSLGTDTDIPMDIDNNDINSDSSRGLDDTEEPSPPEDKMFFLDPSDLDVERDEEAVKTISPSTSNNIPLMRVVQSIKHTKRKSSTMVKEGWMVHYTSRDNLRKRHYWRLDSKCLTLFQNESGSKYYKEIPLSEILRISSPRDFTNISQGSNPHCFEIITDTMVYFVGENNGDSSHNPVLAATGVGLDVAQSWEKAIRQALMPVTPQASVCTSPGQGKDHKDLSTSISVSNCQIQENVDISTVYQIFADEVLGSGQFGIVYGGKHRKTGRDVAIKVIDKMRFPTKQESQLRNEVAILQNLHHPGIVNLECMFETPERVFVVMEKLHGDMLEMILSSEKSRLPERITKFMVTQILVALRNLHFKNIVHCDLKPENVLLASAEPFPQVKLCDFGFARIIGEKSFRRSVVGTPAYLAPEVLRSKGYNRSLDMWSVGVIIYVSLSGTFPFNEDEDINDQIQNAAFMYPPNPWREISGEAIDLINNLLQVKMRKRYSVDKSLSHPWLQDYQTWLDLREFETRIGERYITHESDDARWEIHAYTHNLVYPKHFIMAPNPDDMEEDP
The following applies: at 0.1 µM.

Assay [13] deals with T4, Serine/threonine-protein kinase D3 (Homo sapiens). Conditions: at 1 µM.
Assay [14] has as its target T5, cGMP-dependent protein kinase 1 (Homo sapiens) (UniProt Q13976).
T5 sequence (whole entry): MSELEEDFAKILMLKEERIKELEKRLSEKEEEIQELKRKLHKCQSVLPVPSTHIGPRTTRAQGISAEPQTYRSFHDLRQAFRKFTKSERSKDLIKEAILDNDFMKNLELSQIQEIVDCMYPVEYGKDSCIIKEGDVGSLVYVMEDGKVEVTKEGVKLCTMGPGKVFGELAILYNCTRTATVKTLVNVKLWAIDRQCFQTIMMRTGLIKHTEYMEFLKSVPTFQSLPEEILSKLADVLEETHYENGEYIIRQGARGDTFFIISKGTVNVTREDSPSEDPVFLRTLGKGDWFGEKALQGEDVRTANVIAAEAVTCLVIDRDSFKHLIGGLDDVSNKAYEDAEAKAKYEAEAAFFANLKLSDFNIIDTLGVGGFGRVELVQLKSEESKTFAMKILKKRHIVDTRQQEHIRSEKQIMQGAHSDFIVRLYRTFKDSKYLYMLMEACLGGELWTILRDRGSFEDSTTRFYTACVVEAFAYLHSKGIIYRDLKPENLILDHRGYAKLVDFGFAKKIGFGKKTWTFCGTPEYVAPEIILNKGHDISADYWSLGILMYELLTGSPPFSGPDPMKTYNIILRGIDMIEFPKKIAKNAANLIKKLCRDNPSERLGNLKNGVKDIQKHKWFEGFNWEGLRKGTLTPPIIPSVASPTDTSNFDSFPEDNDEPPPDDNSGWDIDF
The following applies: at 0.1 µM.

The target of assay [15] is T5, cGMP-dependent protein kinase 1 (Homo sapiens). The following applies: at 1 µM.
In assay [16] the target is T6, cGMP-dependent protein kinase 2 (Homo sapiens) (UniProt Q13237).
T6 sequence (whole entry): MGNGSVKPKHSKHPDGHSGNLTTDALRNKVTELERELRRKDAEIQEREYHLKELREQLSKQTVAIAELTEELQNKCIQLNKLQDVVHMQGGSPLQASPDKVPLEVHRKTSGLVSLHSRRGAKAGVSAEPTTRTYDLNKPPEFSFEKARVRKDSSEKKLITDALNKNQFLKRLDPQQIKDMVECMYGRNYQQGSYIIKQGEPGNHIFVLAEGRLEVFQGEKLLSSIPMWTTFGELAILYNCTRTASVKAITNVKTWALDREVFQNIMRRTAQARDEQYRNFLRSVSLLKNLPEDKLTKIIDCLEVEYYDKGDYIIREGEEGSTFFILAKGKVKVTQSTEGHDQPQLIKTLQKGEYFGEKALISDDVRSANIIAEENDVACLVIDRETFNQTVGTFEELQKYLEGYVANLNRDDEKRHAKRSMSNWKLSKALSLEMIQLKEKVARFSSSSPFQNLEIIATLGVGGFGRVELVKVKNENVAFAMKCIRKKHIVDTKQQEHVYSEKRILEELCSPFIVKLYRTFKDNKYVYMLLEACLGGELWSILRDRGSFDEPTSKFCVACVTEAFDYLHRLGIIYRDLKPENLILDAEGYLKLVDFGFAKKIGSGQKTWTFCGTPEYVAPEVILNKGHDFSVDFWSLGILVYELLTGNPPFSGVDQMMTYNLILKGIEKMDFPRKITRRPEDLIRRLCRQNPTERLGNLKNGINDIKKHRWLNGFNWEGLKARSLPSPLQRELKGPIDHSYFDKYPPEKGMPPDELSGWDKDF
The following applies: at 0.1 µM.

Assay [17] deals with T6, cGMP-dependent protein kinase 2 (Homo sapiens). The following applies: at 1 µM.
The target of assay [18] is T7, cAMP-dependent protein kinase catalytic subunit PRKX (Homo sapiens) (UniProt P51817).
T7 sequence (whole entry): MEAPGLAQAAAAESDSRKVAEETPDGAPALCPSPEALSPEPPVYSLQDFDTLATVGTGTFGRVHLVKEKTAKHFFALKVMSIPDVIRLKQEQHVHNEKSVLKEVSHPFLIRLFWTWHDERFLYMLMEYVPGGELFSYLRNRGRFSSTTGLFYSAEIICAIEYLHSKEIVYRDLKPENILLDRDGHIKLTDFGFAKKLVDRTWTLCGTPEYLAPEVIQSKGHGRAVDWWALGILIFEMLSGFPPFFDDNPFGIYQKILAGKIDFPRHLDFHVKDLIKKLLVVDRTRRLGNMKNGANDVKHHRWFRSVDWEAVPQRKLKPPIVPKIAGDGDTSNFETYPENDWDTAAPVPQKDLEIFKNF
The following applies: at 0.1 µM.

Assay [19] deals with T7, cAMP-dependent protein kinase catalytic subunit PRKX (Homo sapiens). The following applies: at 1 µM.
Assay [20] deals with Rho-associated protein kinase 1 (Homo sapiens) (UniProt Q13464). The following applies: at 0.1 µM.
Sequence of Rho-associated protein kinase 1 (Homo sapiens) (Q13464 2-1354 limits assumed): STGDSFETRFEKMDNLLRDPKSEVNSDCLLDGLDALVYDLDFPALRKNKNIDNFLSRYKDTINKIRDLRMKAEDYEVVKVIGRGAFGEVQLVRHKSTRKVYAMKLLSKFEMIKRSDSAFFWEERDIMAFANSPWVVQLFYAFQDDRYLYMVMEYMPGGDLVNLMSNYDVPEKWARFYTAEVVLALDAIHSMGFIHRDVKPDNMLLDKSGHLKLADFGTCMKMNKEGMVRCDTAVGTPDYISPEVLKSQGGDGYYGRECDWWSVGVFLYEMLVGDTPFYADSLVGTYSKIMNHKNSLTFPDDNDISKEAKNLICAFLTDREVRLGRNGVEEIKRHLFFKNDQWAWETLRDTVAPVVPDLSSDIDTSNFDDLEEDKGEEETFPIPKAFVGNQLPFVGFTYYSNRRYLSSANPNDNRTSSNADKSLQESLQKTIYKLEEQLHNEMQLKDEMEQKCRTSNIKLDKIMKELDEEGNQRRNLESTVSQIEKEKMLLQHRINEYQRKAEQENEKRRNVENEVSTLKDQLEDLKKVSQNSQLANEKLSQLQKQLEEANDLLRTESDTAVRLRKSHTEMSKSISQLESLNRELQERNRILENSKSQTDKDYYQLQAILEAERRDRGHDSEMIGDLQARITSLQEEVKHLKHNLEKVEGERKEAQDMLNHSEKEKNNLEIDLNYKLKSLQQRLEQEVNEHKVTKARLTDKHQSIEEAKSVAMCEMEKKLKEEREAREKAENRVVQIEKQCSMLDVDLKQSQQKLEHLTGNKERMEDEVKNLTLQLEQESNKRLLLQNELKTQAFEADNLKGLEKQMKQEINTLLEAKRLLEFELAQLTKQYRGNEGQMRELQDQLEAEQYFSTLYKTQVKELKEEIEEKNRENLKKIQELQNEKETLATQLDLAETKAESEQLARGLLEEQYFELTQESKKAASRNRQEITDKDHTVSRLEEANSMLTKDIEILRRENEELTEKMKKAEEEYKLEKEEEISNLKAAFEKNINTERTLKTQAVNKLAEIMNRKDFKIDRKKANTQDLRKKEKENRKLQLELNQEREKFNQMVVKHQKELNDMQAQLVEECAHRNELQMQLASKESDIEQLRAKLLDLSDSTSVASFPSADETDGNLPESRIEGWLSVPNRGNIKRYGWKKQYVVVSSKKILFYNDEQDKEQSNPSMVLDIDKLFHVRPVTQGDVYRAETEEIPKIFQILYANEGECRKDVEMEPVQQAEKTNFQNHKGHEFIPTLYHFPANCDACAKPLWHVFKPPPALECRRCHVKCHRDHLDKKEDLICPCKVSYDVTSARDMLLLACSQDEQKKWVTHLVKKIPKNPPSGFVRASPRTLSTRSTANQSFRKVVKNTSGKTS

On to `COc1ccc(-c2nn3ncccc3c2-c2ccnc(Nc3ccc(F)c(F)c3)n2)cc1`, for which the inhibition (commonly the drop in the measured response relative to a control, in per cent) was 6.44% in assay [1]; 1.96% in [2]; 0.63% in assay [3]; 2.86% in assay [4]; 7.77% in [5]; 1.81% in [6]. Further, the inhibition in assay [7] came out at 3.24%; in assay [8] it was 4.47%; in assay [9], 5.19%; in [10] it was 3.52%; in assay [11], 5.42%; in assay [12], 4.4%. Moreover, the inhibition in assay [13] turned out to be 5.09%; in assay [14] it was 2.68%; in assay [15], 3.58%; in assay [16] it was 5.81%; in [17], 5.3%; in assay [18], 3.54%. Further, the inhibition is 8.39% in assay [19] and 1.21% in assay [20].
`NS(=O)(=O)c1ccc(N/N=C2\C(=O)Nc3ccc(C(=O)NCc4ccncc4)cc32)cc1`: the inhibition in assay [1] is 6.61%; in assay [2], -9.87%; in [3], 1.34%; in assay [4], 3.98%; in assay [5] it was 8.38%; in assay [6], 1.7%. Also, the inhibition in assay [7] amounted to 4.09%; in [8], 3.88%; in assay [9], 24.4%; in [10], 6.54%; in assay [11], 18.5%; in assay [12], 4.33%. The inhibition in [13] was determined as 16.4%; in [14] it was 5%; in assay [15], 19.3%; in [16], 5.42%; in assay [17] it was 18.4%; in assay [18], 6.16%. Also, the inhibition in assay [19] worked out at 15.5%; in [20] it was 0.63%.
